# VP16 counter = Gal4-VP16 reporter inhibition counter-screen; Drosophila S2 Gal4-VP16 UAS-luciferase, luminescence, 20 h; Potency, µM (titrated, usually from 53.6 µM), inactives show at the top dose activity, negative = inhibition, hits mostly inhibitors; hit rate 3.5% among 310,000; AID 2546;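 also: Gal4-VP16 expression switched on by copper sulfate through the metallothionein promoter; nearly all actives have a fitted effect of over 50% in size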
# TDP1 cell CPT = growth inhibition of DT40 Tdp1-/-;hTDP1 cells with camptothecin (screen for TDP1 inhibitors); chicken DT40 Tdp1-/-;hTDP1 cells + 20 nM CPT, ATP luminescence, 48 h; Potency, µM (series often up to 46.2 µM), for inactives: at the highest dose activity change, negative = growth inhibition, hits mostly inhibitors; hit rate 12% among 420,000; also: nearly all actives have a fitted effect of over 55% in size
#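 Chicken DT40 Tdp1-/- cells complemented with human TDP1, 400 cells/well, exposed to compounds plus 20 nM camptothecin for at least 48 h at 37 C; viability read as ATP content by CellTiter-Glo luminescence.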
# TDP1 cell noCPT = qHTS for Inhibitors of human tyrosyl-DNA phosphodiesterase 1 (TDP1): qHTS in cells in absence of CPT; DT40 Tdp1-/- hTDP1 cells, no CPT, ATP luminescence, 48 h; Potency, µM (doses to about 46.2 µM), without a hit: at the top dose activity change, negative = growth inhibition, most hits filed as inhibitors; hit rate 15% among 420,000; AID 686978, 2013; also: nearly all actives have a fitted effect of over 55% in size
#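 Camptothecin absent (DMSO only). Human TDP1-complemented DT40 knockout cells, 400 cells/well, 37 °C for minimum 48 hr; ATP measured via CellTiter-Glo, 30 min dark incubation, luminescence.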
# 12-LOX inh = blocks human arachidonate 12S-lipoxygenase; purified 12hLO, xylenol orange hydroperoxide absorbance; Potency, µM (top dose mostly 108 µM), for the others: at the highest dose activity change, negative = inhibition, actives largely listed as inhibitors; hit rate 1.1% among 580,000; AID 1671190
# Target sequence (P18054 whole entry, looked up): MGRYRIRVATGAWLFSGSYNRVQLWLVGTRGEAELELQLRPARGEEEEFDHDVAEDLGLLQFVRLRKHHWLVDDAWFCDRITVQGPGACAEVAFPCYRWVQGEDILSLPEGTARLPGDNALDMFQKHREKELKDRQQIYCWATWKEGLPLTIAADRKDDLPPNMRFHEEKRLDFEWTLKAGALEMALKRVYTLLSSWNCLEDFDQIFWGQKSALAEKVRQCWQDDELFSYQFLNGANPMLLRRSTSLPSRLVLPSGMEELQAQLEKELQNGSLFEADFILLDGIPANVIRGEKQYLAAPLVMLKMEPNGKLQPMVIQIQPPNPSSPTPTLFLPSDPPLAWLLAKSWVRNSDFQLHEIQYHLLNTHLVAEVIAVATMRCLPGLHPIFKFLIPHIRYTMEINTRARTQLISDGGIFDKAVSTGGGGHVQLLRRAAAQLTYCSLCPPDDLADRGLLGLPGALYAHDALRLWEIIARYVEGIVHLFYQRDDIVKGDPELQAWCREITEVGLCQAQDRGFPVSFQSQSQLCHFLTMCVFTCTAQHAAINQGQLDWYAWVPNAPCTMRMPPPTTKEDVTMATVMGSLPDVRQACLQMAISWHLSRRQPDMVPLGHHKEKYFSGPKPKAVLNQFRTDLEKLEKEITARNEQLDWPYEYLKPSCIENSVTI
#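 Purified human 12hLO (150 nM final) in 25 mM Hepes, 0.01% Triton X-100, pH 7.0 was preincubated 15 min at room temperature with compound. Then 40 uM arachidonic acid was added, 30 min. Hydroperoxide was read by Fe-XO absorbance ratio 573/405 nm.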
# RORgamma inh = blocks mouse ROR gamma transcriptional activity | P51450 | Drosophila S2 Gal4-RORgamma UAS-luciferase reporter, 20 h | Potency, µM (top dose mostly 53.6 µM), for inactives: at the top dose activity change, negative = inhibition, most hits filed as inhibitors | hit rate 5.4% among 310,000; also: nearly all actives have a fitted effect of over 60% in size
#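 Luminescence from a UAS-regulated Photinus luciferase reporter in stably transfected Drosophila Schneider cells is measured; decreased signal marks ROR gamma inhibition. Fusion expression is induced by 700 uM copper sulfate for 20 hr.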
# ELG1 repair inh = ELG1-dependent DNA repair inhibition. hit rate 2.3% among 330,000. HEK293T ELG1-luciferase reporter, luminescence, 16 h; DNA damage induced by 5-fluorouridine. Potency, µM (top dose mostly 46.1 µM), without a hit: at the top dose activity change, negative = inhibition, most hits filed as inhibitors; also: nearly all actives have a fitted effect of over 55% in size
#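 Cells (2,000 per well) received 5-fluorouridine plus test compound or DMSO and were incubated 16 hr at 37 °C, 5% CO2. Luciferase activity was read by luminescence 30 min after ONE-Glo addition; signal suppression marked inhibition of damage-induced ELG1 function.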
# Starred values were filed as active, the others as inactive; ? = inconclusive; . = no result shown; ! = a repeat was not active; [ ] = remark or other dose. Sampled rows, rich in hits. Any-hit rate of the full collection: about 15%. Calls follow the shape of the dose curve; as a rule, active = well fitted curve in the direction sought with a large enough effect; inconclusive = small, poorly fitted or top-dose-only effect, or another doubt; inactive = no such curve, though single readings can be large; an effect the other way counts as inactive or inconclusive. % is scaled to controls: 0 for no effect and ±100 for the full control effect; potency is read from the fitted curve at half-maximal effect.
SMILES,VP16 counter,TDP1 cell CPT,TDP1 cell noCPT,12-LOX inh,RORgamma inh,ELG1 repair inh
CCC12CN3CC(C)(CN(C1)C3c1c[nH]c3ccccc13)C2=O (stereo not drawn),.,?,23µM*,5%,.,.
CCCCCCCCCCOc1ccc(OC(=O)c2cccnc2)cc1,.,.,.,-1%,.,.
Cc1ccc2[nH]cc(C(C(=O)O)N3CCN(c4ncc(Br)cn4)CC3)c2c1 (stereo not drawn),.,.,.,-2%,.,.
CC(C)(C)C(=O)Nc1ccc(S(=O)(=O)NC2=NCCCCC2)cc1,.,?,-27%,?,.,14%
CCC(C)Sc1ccc([C@H]2N[C@@](Cc3ccccc3)(C(=O)OC)[C@H]3C(=O)N(CC)C(=O)[C@@H]23)cc1OC (stereo partly drawn),.,?,21µM*,-7%,.,4%
O=C1OCCC1Sc1nc2ccccc2c(=O)n1Cc1ccc(F)cc1 (stereo not drawn),8.9µM*,-4%,-15%,-6%,4µM*,11%
CCOC(=O)C1=C(N)N(c2ccccc2)C(=O)C1,-5%,7.3µM*,16µM*,19%,18%,0%
Cc1cc(NS(=O)(=O)c2ccc(NC(=O)c3cc(-c4cccnc4)nc4ccc(Cl)cc34)cc2)no1,-12%,15%,8%,?,3%,-3%
O=C(Nc1nccs1)c1cc2sccc2n1Cc1ccc(Cl)cc1,-20%,-26%,-24%,-5%,-36%,23%
COC(=O)C1=NOC2(C=C(Br)C(OC)=C(Br)C2=O)C1 (stereo not drawn),2.5µM*,.,.,.,1.8µM*,.
O=C(Nc1ccccc1Cl)c1ccccc1-c1ccccc1,.,.,.,7%,.,.
Cc1ccc(Cl)cc1NC(=S)NCCCSC1CCCCC1,?,?,18µM*,35µM*,2µM*,-30%
O=C(Cc1c[nH]c2ccccc12)NCc1ccc2c(c1)OCO2,7%,-26%,?,0%,2%[10 µM],12µM*
Cc1ccccc1-n1cnnc1SCC(=O)Nc1ccccc1C(=O)NCCc1ccccc1,.,.,.,-5%,.,.
O=C(c1c(F)cccc1F)N1CCN(CCOc2ccccc2)CC1,5%,-28%,?,18%,2%,21µM*
O=C(COC(=O)c1ccc(NS(=O)(=O)c2cccs2)cc1)NCc1ccco1,1%,4.1µM*,2.9µM*,.,22µM*,-26%
O=C(NCCCCc1ccccc1)C12CC3CC(CC(C3)C1)C2,.,.,.,-4%,.,.
Cc1nn(-c2ccccc2)c(Oc2ccccc2F)c1CCC(=O)NC(C)C,.,.,.,4%,.,.
CCc1nnc(NC(=O)C2Cc3ccccc3CN2S(=O)(=O)c2c(C)c(C)cc(C)c2C)s1 (stereo not drawn),-13%,-26%,?,-20%,11µM*,?
Cc1ccc(-n2ccc(=O)c(C(=O)Nc3cc(C(F)(F)F)ccc3Cl)n2)cc1,.,.,.,-4%,.,.
O=C(NC(=S)Nc1nc2ccccc2s1)c1ccco1,1.3µM*,?,?,-8%,0.89µM*,?
N#Cc1ccccc1Sc1ccccc1C(=O)NCC(c1ccco1)N1CCCC1 (stereo not drawn),.,23µM*,?,?,.,0%
C/C(=N\Nc1nccnc1Cl)c1ccc(Cl)c(Cl)c1,?,-5%,-2%,?,?,0%
Cc1ccc(CNC(=S)Nc2ccc(NS(=O)(=O)c3ccc(C)cc3)cc2)cc1,?,?,23µM*,?,?,?
COc1ccc(C2CCCN2C(=S)Nc2ccc(C)c(C)c2)cc1OC (stereo not drawn),?,9%,?,3%,13µM*,26µM*
SMILES,VP16 counter,TDP1 cell CPT,TDP1 cell noCPT,12-LOX inh,RORgamma inh,ELG1 repair inh
c1ccc(-c2cn(CC3CCCCC3)nn2)cc1,?,?,13µM*!,0%,29%,?
Cc1ccc(C2=NN(C(=O)Cn3nnc(-c4ccc(C(N)=O)cc4)n3)C(c3ccco3)C2)cc1 (stereo not drawn),.,.,.,28µM*,.,.
Cc1cccc(OCCCN2C(=O)C(=O)c3cc(C)ccc32)c1,-3%,1.6µM*,0.92µM*,-26%,25%,0%
COc1ccccc1CN(C)C(=O)Cn1c(=O)n(C)c2ccccc21,.,.,.,-27%,.,.
CCNC(=O)N1Cc2[nH]cnc2C[C@H]1C(=O)NCc1ccccc1,.,.,.,53%[176 µM],.,.
C/C(=N\NC(=S)NCCc1ccccc1)c1ccc(Cl)cc1Cl,6.3µM*,?,16µM*,45µM*,1.8µM*,0%
NCCCCCCCN1CCCC1,.,.,.,0%,.,.
Cc1oc(-c2cccc(Cl)c2)nc1CN1CCN(C(=O)c2ccco2)CC1,.,.,.,35µM*,.,.
O=C(O)c1ccc(/C=C/c2ccc3cccc(O)c3n2)cc1,0.56µM*,-11%,18µM*,-16%,2.8µM*,?
Cn1c(NC(=O)c2ccc(F)cc2)c(-c2cccs2)c(=O)c2ccccc21,9%,?,?,-2%,11%,-6%
CCc1ccc(S(=O)(=O)c2c(C(=O)c3ccc(C)c(C)c3)cnc3ccccc23)cc1,.,?,13µM*,4%,.,.

# Bioassay records as filed in PubChem BioAssay.
